Consider eleven compounds from ChEMBL document CHEMBL3988442, “University of Dundee, Small-Polar-MMV Screening Library” (2021).

Design in all cases: scale not given: direction of the effect not stated beside the values
Experiment [1] has as its target Protein translocase subunit SecA (Escherichia coli (strain K12)) (UniProt P10408). The experiment can be described thus: Assay to Identify E. coli SecA ATPase Inhibitors. It is filed as functional. The following applies: 30 µM.
The target in experiment [2] is T1, Ubiquitin-activating enzyme e1, putative (Leishmania donovani (strain BPK282A1)) (UniProt E9BSI1).
T1 sequence (whole entry): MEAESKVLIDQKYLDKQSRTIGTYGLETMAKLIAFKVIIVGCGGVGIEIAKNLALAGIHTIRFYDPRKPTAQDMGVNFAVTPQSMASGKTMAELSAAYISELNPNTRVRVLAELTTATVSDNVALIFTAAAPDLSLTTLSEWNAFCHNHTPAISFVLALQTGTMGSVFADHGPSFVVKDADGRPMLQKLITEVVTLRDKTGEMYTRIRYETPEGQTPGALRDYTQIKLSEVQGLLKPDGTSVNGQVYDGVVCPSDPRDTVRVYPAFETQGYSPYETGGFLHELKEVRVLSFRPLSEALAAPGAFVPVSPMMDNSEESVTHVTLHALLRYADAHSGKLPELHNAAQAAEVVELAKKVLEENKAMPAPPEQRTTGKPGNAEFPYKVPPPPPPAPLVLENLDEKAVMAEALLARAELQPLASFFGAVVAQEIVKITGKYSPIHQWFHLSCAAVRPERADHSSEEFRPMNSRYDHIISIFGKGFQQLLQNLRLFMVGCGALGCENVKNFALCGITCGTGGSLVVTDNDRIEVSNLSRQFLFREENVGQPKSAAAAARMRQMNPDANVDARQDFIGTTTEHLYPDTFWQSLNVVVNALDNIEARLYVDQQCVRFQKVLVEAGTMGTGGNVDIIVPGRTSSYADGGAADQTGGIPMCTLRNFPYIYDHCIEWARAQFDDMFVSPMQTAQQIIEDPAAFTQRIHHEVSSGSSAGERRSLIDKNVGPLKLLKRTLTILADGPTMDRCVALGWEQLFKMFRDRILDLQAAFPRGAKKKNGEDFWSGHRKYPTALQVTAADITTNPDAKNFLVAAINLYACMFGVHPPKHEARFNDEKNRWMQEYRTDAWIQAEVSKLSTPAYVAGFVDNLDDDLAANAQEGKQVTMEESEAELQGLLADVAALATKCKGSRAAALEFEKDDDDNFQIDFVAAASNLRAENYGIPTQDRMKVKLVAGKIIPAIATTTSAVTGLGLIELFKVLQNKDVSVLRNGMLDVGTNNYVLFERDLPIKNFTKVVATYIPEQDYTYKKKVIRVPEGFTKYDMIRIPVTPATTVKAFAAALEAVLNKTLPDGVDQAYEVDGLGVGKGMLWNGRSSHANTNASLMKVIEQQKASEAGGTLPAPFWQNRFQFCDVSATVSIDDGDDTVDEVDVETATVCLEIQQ
The experiment in a line: Leishmania donovani Ubiquitin Activating Enzyme (LdE1). In kind it is functional. The following applies: 30 µM.

The target of experiment [3] is AMP-activated protein kinase, AMPK (Homo sapiens) (UniProt P54646+O43741+P54619+Q9UGJ0+Q9Y478+Q13131+Q9UGI9). The experiment in a line: AMP-dependent Kinase enzyme assay. An in vitro enzyme assay that detects ADP turnover that is directly proportional to AMPK activity. This uses naive AMPK that is activated during the assay with MK-8722. The following applies: 30 µM. In kind it is functional.

The target in experiment [4] is Sialic acid-binding Ig-like lectin 9 (Homo sapiens) (UniProt Q9Y336). The experiment can be described thus: Hs-Siglec9 ALPHAscreen SOP 20170721. Conditions: 10 µM. On the technique in general: In Alpha technology, singlet oxygen from a donor bead excites a nearby acceptor bead.
Sequence of Sialic acid-binding Ig-like lectin 9 (Homo sapiens) (Q9Y336 whole entry): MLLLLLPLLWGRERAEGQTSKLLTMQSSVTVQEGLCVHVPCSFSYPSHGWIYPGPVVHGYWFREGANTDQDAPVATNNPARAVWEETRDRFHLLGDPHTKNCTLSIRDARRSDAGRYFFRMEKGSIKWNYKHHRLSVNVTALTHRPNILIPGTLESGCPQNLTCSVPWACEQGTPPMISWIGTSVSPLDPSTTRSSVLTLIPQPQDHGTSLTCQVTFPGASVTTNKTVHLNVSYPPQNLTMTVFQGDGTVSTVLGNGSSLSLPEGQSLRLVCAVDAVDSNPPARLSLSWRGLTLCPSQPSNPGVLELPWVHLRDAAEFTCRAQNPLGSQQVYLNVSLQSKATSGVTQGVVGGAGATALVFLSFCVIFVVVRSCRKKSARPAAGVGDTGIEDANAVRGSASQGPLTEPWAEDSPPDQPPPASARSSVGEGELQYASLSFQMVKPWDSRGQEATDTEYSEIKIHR
The subject of experiment [5] is Trypanosoma cruzi. The experiment in a line: Trypanosoma cruzi phosphomannomutase and mannose-1-phosphate guanylyltransferase assay. In kind it is functional. Conditions: 10 µM.
For experiment [6], the target named is T2, Arginase-2, mitochondrial (Homo sapiens) (UniProt P78540).
T2 sequence (whole entry): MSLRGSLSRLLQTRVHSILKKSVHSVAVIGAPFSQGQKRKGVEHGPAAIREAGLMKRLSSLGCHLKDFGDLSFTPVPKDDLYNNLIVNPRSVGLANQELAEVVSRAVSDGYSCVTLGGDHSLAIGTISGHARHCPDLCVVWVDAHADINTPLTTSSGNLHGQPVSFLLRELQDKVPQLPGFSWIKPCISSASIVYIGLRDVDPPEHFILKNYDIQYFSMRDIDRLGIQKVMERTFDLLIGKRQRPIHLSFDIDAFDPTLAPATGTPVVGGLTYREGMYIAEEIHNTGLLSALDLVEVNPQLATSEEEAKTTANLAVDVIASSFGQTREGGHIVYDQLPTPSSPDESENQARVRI
The experiment can be described thus: in vitro enzyme assay to detect the production of urea directly proportional to the activity of Arginase II. Further: in the data most compounds retested in dose-response had high values. In kind it is functional. Conditions: 33.3 µM.

Experiment [7] deals with T3, Proteasome subunit beta (Trypanosoma cruzi) (UniProt O96673).
T3 sequence (whole entry): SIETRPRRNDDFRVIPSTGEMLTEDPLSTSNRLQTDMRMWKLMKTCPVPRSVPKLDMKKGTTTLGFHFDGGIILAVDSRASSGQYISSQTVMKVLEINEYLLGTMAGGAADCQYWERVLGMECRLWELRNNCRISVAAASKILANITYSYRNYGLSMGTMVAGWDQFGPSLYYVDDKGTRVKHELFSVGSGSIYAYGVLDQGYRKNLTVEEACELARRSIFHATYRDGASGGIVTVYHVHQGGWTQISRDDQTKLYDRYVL
The experiment in a line: Trypanosoma cruzi proteasome chymotrypsin-like activity (TcProtChymo) assay. Further: in the data most compounds retested in dose-response had high values. It is filed as functional. The following applies: 9.37 µM.

For experiment [8], the species on record is Homo sapiens. The experiment can be described thus: To identify inhibition of the IFN signalling (Jak-Stat) pathway via expression of an eGFP reporter gene under the control of an IFN-stimulated response element (ISRE) containing MxA promoter. In kind it is functional. Conditions: 30 µM.
The target of experiment [9] is T4, Tyrosyl-tRNA synthetase, putative (Trypanosoma cruzi (strain CL Brener)) (UniProt Q4DSP6).
T4 sequence (whole entry): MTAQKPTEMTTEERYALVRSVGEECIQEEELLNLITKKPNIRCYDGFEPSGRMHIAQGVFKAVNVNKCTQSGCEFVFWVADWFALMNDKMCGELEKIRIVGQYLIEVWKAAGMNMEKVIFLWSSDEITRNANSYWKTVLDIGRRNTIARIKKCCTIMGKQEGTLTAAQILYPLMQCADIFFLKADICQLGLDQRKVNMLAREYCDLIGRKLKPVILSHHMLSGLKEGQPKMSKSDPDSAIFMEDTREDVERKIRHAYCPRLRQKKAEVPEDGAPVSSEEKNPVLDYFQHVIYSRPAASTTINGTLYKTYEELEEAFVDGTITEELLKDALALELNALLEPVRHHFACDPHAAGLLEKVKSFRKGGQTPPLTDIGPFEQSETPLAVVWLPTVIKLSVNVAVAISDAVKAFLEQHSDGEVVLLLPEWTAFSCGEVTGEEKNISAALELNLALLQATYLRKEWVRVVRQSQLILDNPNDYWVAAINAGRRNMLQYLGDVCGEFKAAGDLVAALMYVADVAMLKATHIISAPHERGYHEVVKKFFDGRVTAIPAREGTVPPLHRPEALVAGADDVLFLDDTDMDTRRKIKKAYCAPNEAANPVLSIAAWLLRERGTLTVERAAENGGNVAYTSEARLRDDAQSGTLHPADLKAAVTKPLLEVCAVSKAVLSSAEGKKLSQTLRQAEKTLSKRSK
The experiment can be described thus: Trypanosoma cruzi tyrosyl tRNA synthetase (TcYRS) _High Tyrosine SOP. Further: in the data most compounds retested in dose-response had high values. Conditions: 30 µM. In kind it is functional.

Experiment [10] deals with T4, Tyrosyl-tRNA synthetase, putative (Trypanosoma cruzi (strain CL Brener)). The experiment in a line: Trypanosoma cruzi tyrosyl tRNA synthetase (TcYRS) SOP. It is filed as functional. The following applies: 30 µM.
Experiment [11] concerns the target Chromo domain-containing protein 1 (Saccharomyces cerevisiae (strain ATCC 204508 / S288c) (Baker's yeast)) (UniProt P32657). The experiment in a line: ScCHD-1 Enzyme Inhibition Assay. Further: in the data most compounds retested in dose-response had high values. It is filed as functional. The following applies: 30 µM.

For some of these results: Entries with a potency or affinity are not part of this list.

Sequence of Protein translocase subunit SecA (Escherichia coli (strain K12)) (P10408 whole entry): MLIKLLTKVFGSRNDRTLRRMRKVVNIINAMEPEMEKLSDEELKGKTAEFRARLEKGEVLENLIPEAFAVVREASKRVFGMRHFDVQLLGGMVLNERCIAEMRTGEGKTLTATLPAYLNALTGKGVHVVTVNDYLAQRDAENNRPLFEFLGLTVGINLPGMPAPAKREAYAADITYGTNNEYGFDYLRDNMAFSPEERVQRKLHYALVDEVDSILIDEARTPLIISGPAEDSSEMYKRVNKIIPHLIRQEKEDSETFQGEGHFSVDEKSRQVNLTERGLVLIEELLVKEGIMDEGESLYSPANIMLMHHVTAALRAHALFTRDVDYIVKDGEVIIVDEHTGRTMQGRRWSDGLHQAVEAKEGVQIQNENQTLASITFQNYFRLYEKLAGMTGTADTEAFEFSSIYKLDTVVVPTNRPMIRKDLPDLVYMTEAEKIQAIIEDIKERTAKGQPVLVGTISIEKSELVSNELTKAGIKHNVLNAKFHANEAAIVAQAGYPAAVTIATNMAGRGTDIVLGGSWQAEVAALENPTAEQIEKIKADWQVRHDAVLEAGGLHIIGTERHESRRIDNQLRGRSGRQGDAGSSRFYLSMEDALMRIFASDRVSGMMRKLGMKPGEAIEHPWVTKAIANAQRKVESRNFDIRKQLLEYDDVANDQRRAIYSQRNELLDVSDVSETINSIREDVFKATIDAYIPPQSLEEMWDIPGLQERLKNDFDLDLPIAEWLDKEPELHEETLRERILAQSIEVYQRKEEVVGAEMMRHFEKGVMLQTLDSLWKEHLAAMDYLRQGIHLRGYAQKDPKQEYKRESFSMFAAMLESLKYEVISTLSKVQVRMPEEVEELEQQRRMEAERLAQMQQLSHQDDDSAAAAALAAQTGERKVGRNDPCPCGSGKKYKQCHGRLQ
Sequence of Chromo domain-containing protein 1 (Saccharomyces cerevisiae (strain ATCC 204508 / S288c) (Baker's yeast)) (P32657 whole entry, the tested form may be a part): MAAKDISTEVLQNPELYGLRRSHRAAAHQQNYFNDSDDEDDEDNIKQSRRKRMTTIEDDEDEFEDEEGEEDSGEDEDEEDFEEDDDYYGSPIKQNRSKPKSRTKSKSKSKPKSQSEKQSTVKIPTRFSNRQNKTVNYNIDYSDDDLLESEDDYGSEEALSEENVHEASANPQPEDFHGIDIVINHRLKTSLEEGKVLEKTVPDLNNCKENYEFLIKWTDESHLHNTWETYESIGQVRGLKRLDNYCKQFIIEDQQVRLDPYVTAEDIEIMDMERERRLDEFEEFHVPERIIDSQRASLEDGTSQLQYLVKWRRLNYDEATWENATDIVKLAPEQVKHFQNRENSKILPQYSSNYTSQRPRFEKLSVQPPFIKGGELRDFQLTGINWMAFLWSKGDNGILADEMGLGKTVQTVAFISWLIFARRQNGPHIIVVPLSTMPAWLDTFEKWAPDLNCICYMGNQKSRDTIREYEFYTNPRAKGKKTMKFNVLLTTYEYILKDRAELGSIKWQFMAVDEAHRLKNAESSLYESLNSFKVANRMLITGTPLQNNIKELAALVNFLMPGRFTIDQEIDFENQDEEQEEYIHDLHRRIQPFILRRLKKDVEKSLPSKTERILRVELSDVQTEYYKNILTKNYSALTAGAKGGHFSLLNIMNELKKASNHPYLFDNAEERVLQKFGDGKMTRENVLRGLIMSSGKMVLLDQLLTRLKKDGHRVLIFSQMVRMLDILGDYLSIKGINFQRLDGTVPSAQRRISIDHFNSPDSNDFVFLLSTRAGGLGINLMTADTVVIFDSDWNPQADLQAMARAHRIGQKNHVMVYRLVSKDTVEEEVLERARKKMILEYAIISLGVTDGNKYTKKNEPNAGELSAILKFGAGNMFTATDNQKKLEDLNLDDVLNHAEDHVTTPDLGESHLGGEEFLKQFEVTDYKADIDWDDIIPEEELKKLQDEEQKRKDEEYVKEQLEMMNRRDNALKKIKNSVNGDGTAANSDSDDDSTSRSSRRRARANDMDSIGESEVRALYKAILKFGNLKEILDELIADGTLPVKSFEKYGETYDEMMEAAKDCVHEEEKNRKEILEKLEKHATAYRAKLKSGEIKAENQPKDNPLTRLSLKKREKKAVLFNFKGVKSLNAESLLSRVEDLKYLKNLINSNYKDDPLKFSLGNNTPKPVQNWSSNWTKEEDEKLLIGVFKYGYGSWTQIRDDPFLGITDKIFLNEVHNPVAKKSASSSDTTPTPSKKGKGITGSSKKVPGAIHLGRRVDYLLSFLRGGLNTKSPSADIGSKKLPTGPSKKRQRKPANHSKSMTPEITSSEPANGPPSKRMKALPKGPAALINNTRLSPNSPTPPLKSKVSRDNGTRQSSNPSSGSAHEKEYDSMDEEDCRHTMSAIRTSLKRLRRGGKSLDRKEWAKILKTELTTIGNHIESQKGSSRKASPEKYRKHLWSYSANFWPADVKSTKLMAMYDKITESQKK

Regarding `CC(C)CN1CCCC2(CCN(C(=O)c3cnccn3)C2)C1` (stereo unspecified), the Percent Effect in experiment [1] was 2.12%; in [2] it was -2.6%; in [3] it was -0.541%; in [4], 2.48%; in [5], -4.24%; in [6] it was -3.23%. For the same compound, the Percent Effect is 3.13% in experiment [7]; 0.321% in experiment [8]; 3.17% in experiment [9]; -3.85% in experiment [10]; -5.96% in [11].

In the case of `CNS(=O)(=O)c1ccc(C(=O)N2CCCC2c2ccccc2)o1` (stereo unspecified), the Percent Effect in experiment [1] was -6.62%; in experiment [2] it was 13.2%; in experiment [3], 2.8%; in experiment [4] it was 2.47%; in experiment [5] it was 2.15%; in experiment [6] it was -3.6%. For the same compound, the Percent Effect in experiment [7] is -2.96%; in [8] it was -6.57%; in experiment [9], 6.4%; in experiment [10], 18.5%; in [11], 1%.

On to `Cc1nc(CN2CCCC(N(C)CCc3cccs3)C2)no1` (stereo unspecified), for which the Percent Effect in experiment [1] was -2.72%; in [2], 12.5%; in experiment [3] it was -8.86%; in experiment [4], 8.38%; in experiment [5], -1.65%; in [6], 2.21%. Moreover, the Percent Effect in experiment [7] is 11.4%; in experiment [8], 10.9%; in experiment [9], 7.37%; in experiment [10] it was 2.56%; in experiment [11], -2.19%.

Regarding `COCc1cc(NCc2cc(F)ccc2F)n2nccc2n1`, the Percent Effect in [1] was -3.49%; in experiment [2], -2.74%; in [3], -7.06%; in [4], 1.05%; in [5] it was -5.68%; in [6], 2.27%. For the same compound, the Percent Effect in experiment [7] was 5.15%; in experiment [8], 15.9%; in [9], 2.15%; in [10] it was 7.5%; in experiment [11], -6.68%.

Regarding `NC(=O)C1CCN(C(=O)NCc2ccccc2Cn2cncn2)CC1`, the Percent Effect in [1] was -3.59%; in experiment [2], 5.41%; in experiment [3], 4.01%; in [4] it was 0.839%; in experiment [5], -3.86%; in experiment [6], 0%. Further, the Percent Effect was 10.2% in [7]; 1.83% in experiment [8]; 2.65% in experiment [9]; 7.32% in experiment [10]; -1.94% in experiment [11].

`O=C(CCc1ccc(O)cc1)N1CCC(Cc2ccc(CO)cc2)C1` (stereo unspecified): the Percent Effect was -2.29% in [1]; 6.94% in experiment [2]; 21.8% in [3]; -5.94% in experiment [4]; -2.82% in experiment [5]; 1.32% in experiment [6]. For the same compound, the Percent Effect in experiment [7] is 8.6%; in experiment [8], -10.8%; in experiment [9], 5.26%; in experiment [10] it was 12.8%; in experiment [11], -1.12%.

For the compound `CCC(C(=O)NC)N(c1cccc(C)c1)S(C)(=O)=O` (stereo unspecified), the Percent Effect is -4.2% in experiment [1]; 16% in experiment [2]; -4.91% in experiment [3]; 18.5% in [4]; 6.72% in [5]; 41.7% in experiment [6]. Further, the Percent Effect in [7] is 4.71%; in [8] it was 9.46%; in experiment [9] it was 4.92%; in experiment [10], 13.6%; in [11], -3.23%.

Regarding `Cn1cc(C(=O)NC2CCN(C(=O)NCCSC(F)(F)F)CC2)cn1`, the Percent Effect was -1.89% in experiment [1]; 13.9% in experiment [2]; 2.72% in [3]; 2.15% in experiment [4]; -1.13% in experiment [5]; -0.215% in experiment [6]. For the same compound, the Percent Effect is 13% in experiment [7]; 8.82% in experiment [8]; 9.38% in experiment [9]; 17.7% in experiment [10]; -19.9% in experiment [11].

With `COc1cccc(N2CCN(Cc3ncc[nH]3)CC2=O)c1`, the Percent Effect in [1] is -0.114%; in [2], 6.94%; in [3] it was -20.4%; in experiment [4], -7.16%; in [5], -1.85%; in [6], -0.442%. Besides, the Percent Effect in [7] was 12.3%; in experiment [8] it was -17.7%; in [9], -2.1%; in [10] it was 10.3%; in [11] it was -4.76%.

Consider `c1cnn(CC2CN(c3ncnc4sccc34)CCO2)c1` (stereo unspecified), for which the Percent Effect in experiment [1] is -4.4%; in [2], 2.7%; in experiment [3], 2.36%; in experiment [4] it was -2.57%; in experiment [5], 1.37%; in experiment [6], 2.08%. Besides, the Percent Effect was 17.8% in experiment [7]; 52.9% in [8]; 12.9% in [9]; 15.8% in experiment [10]; -4.89% in experiment [11].

In the case of `Cc1nn(C)c(C)c1C1CCCN1C(=O)CCCn1cccn1` (stereo unspecified), the Percent Effect in experiment [1] was 0.0877%; in experiment [2] it was 0%; in [3] it was 3.67%; in experiment [4] it was -4.76%; in experiment [5], -6.07%; in experiment [6], 10.1%. Also, the Percent Effect was -2.45% in experiment [7]; 9.1% in [8]; 0.493% in experiment [9]; -6.17% in experiment [10]; 1.61% in [11].
